Screening results from PubChem.
PostGolgi yeast: growth inhibition of a yeast mutant, post-Golgi transport screen. post-Golgi transport phenotypic cell assay. inhibition, % at 10 µM. hit rate 0.9% among 98,000;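 further: yeast cells grown in 1536-well plates; yeast grown about 18 h at 30C before absorbance read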
CYP2C19 inhib: blocks human cytochrome P450 2C19; P33261; CYP2C19 Supersomes, luciferin-H EGE luminescence, 30 min; inhibition, % at 5 µM; hit rate 21% among 96,000; AID 778;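 active means CYP2C19 inhibition above a set limit at 5 µM in the primary screen, cut at about 50% in these data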;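 further: plate controls were negative control wells for no effect and 2.5 mM tranylcypromine positive control for full effect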
Target sequence (P33261 whole entry, looked up): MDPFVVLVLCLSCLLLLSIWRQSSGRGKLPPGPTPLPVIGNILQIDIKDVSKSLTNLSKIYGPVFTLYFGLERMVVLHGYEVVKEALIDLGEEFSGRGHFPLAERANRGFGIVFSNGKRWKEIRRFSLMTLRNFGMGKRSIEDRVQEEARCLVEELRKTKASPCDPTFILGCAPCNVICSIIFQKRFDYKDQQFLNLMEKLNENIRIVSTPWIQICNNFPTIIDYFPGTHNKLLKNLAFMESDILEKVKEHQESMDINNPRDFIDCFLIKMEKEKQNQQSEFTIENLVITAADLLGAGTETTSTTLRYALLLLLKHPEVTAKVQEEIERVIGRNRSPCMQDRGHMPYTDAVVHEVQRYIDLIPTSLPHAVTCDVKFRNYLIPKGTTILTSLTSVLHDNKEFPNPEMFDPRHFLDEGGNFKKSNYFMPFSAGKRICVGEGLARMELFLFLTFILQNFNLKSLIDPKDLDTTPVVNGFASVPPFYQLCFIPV
CYP2C19 act: cytochrome P450 2C19 (human) activation; P33261; recombinant CYP2C19, luciferin-H EGE luminescence; stronger effect = higher value; 0 = fully inhibited enzyme, 1 = untreated enzyme; activation factor at 5 µM; 96,000 tested, under 10 active;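 active means activation factor of at least 2 at 5 µM in the primary screen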;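 further: 0 = wells with 2.5 mM tranylcypromine and 1 = vehicle-only wells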
PostGolgi ctrl: growth of the yeast control strain, post-Golgi counter-screen. efflux-deficient yeast background strain, growth absorbance A615, 16 h. inhibition, % at 10 µM. hit rate 5% among 98,000. AID 738
CYP2C9 inhib: human CYP2C9 inhibition; inhibition, % at 5 µM; P11712; hit rate 20% among 96,000; CYP2C9 Supersomes, luciferin-H conversion, luminescence; AID 777;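 active means blocking of liver enzyme CYP2C9 beyond about 50% at 5 µM, limit read from the data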
CYP2C9 activ: CYP2C9 (human) activation. P11712. recombinant CYP2C9, luciferin-H conversion, luminescence; stronger effect = higher value; factor 1 = untreated enzyme, 0 = blocked. activation factor at 5 µM. hit rate 1.4% among 96,000. AID 1024;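 active means activation factor of 2 or more for CYP2C9 at a 5 µM dose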;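 further: 0 = sulfaphenazole-blocked wells and 1 = vehicle-only wells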
Starred values were filed as active, the others as inactive; nt = no result shown. Hits are enriched below; roughly 32% of the tested compounds scored in any of these assays. Unless noted, no stated cut-off is given here; in the data, active means inhibition above about 30%; inactive means the rest.

SMILES	PostGolgi yeast	CYP2C19 inhib	CYP2C19 act	PostGolgi ctrl	CYP2C9 inhib	CYP2C9 activ
Cc1nc2c(cc(Oc3ccc(S(=O)(=O)N4CCOCC4)cn3)c3ccsc32)s1	-3	84*	0.2	14	90*	0.1
Cc1c(C(=O)NCCc2ccccc2)oc2ccc(S(=O)(=O)N3CCC4(CC3)OCCO4)cc12	-11	63*	0.4	11	87*	0.1
COc1ccc(NCc2nnc(SCC(=O)Nc3ccccc3OC)o2)cc1	3	21	0.8	-4	-10	1.1
O=C(NCC1CCCO1)C1CC(=O)N(c2ccc(F)c(Cl)c2)C1 (configuration not stated)	4	-14	1.1	0	-55	1.6
COc1cc(C(O)P(=O)(OCC(C)C)OCC(C)C)cc(OC)c1OC (configuration not stated)	5	23	0.8	23	13	0.9
Cc1ccc(C(=O)N2CCOCC2)cc1S(=O)(=O)Nc1cccc(C)c1C	5	nt	nt	1	nt	nt
COc1ccc(S(=O)(=O)Cc2ccc(C(=O)NCc3ccccn3)o2)cc1	-3	3	1	12	33	0.7
COc1ccc(NC(=O)c2ccco2)cc1NC(=O)c1ccco1	-3	-1	1	3	6	0.9
CCN(CC)CCNC(=O)c1ccccc1C(=O)c1ncc[nH]1	17	14	0.9	15	21	0.8
CCOC(=O)N1CCN(C(=O)c2cn(CCOC)c(=O)c3c2c2ccccc2n3C)CC1	27	-10	1.1	12	-2	1
Nc1nc(-c2ccc3c(c2)CCCC3)cs1	-7	15	0.9	7	7	0.9
CCOC(=O)c1sc2ncn(CC(=O)NCC3CCCO3)c(=O)c2c1C (configuration not stated)	-6	13	0.9	8	21	0.8
CCn1cc(C(=O)NCc2ccc(Cl)cc2)c(=O)c2cc(S(=O)(=O)N3CCOCC3)ccc21	-6	-17	1.2	15	42	0.6
CCOC(=O)C1=C(CSc2nc3c(cc2C#N)CN(C)CC3)OC(N)=C(C#N)C1c1ccc(Cl)cc1 (configuration not stated)	9	32	0.7	0	44	0.6
Cc1cc(C)c2c(n1)sc1c(=O)[nH]c(SCc3ccccc3)nc12	-2	6	0.9	26	64*	0.4
COC(=O)Cn1ncn2c(cc3oc(C)cc32)c1=O	-8	-14	1.1	-3	27	0.7
O=C(c1ccccc1)N1CCCCC(S(=O)(=O)c2ccc3ccccc3c2)C1=O (configuration not stated)	-13	54*	0.5	30	-62	1.6
CS(=O)(=O)N1N=C(c2ccc3nccnc3c2)CC1c1ccccc1 (configuration not stated)	-1	27	0.7	-2	42	0.6
Cc1ccc(C)c(N2CCN(C(=O)CNS(=O)(=O)c3cccs3)CC2)c1	-7	54*	0.5	16	50*	0.5
CCn1c2ccccc2c2nnc(SCC(=O)NC(CC(C)C)C(=O)OC)nc21 (configuration not stated)	2	96*	0	3	21	0.8
COc1ccc(NC(=S)NCCc2ccccc2OC)c(OC)c1	-15	99*	0	-10	-12	1.1
Cc1ccccc1C(=O)NCCSc1ccccc1	1	38	0.6	2	-10	1.1
COc1ccc(S(=O)(=O)N(CCc2ccccc2)CC(=O)O)cc1Cl	4	2	1	1	12	0.9
CCN(CC)S(=O)(=O)c1cccc(C(=O)Nc2nncs2)c1	4	22	0.8	6	29	0.7
COc1ccc(NC(=O)C2CCCO2)cc1OC (configuration not stated)	-17	-7	1.1	2	8	0.9
SMILES	PostGolgi yeast	CYP2C19 inhib	CYP2C19 act	PostGolgi ctrl	CYP2C9 inhib	CYP2C9 activ
COc1ccc(-c2n[nH]c(=S)n2Cc2ccco2)cc1	-8	-3	1	-1	33	0.7
Cc1cccc(NC(=O)CSc2nnc(-c3ccccc3Br)o2)c1C	-6	37	0.6	-3	14	0.9
Cn1c(SCC(=O)Nc2ccc3nc(SCC(=O)N4CCCC4)sc3c2)nnc1-c1ccccc1	3	20	0.8	10	43	0.6
COC(=O)CSc1nc2cc3c(cc2cc1C)OCCO3	6	6	0.9	36*	21	0.8
Cc1ccc(-c2cc(-c3ccc(F)cc3)nc(N)c2C#N)o1	9	39	0.6	8	52*	0.5
CCN(N=Nc1cccc([N+](=O)[O-])c1)c1cccc([N+](=O)[O-])c1	4	31	0.7	15	58*	0.4
CCOCCOC(=O)C1=C(C)Nc2ccc(C)cc2S1	-5	91*	0.1	-12	71*	0.3
O=C1CC(c2ccccc2)CCc2sccc2N1 (configuration not stated)	0	66*	0.3	-1	26	0.7
O=C(CSc1nnc(-c2cccs2)n1Cc1ccccc1)NCc1ccc2c(c1)OCO2	-1	53*	0.5	6	79*	0.2
CCC(Sc1nc2n[nH]c(C)c2c(=N)n1-c1cccc(Cl)c1)C(=O)NCCOC (configuration not stated)	-3	35	0.7	5	65*	0.4
CCNC(=O)CCCOc1ccc(Cl)cc1Cl	-2	83*	0.2	36*	38	0.6
CCOc1ccc(N2CC(C(=O)Nc3ccccc3N3CCOCC3)CC2=O)cc1 (configuration not stated)	9	41	0.6	-6	85*	0.2
Cc1nn(C)cc1/C=N\NC(=O)c1ccc2c(c1)c(C)c(C)n2Cc1ccccc1	11	76*	0.2	15	83*	0.2
CCOC(=O)c1c(NC(=O)Cn2nc(C(F)F)cc2C(F)F)sc(C)c1C	-3	28	0.7	14	65*	0.4
Cc1cccc(Cc2cnc(NC(=O)CN3C(=O)/C(=C/c4ccccc4)SC3=S)s2)c1	-7	7	0.9	-10	42	0.6
O=C(CN1CCN(c2ccc(F)cc2)CC1)N1N=CCC1c1ccccc1 (configuration not stated)	-5	63*	0.4	-6	13	0.9
CCOC(=O)C1C(=O)OC2(CCCCC2)C1C(=O)OCC (configuration not stated)	4	25	0.7	4	-11	1.1
COCC(=O)N(Cc1nc2ccccc2c(=O)[nH]1)Cc1cccs1	-4	42	0.6	9	52*	0.5
CSc1nnc(C2CCCN2)n1C (configuration not stated)	4	-17	1.2	4	-22	1.2
Cc1ccc(OCC(=O)NNC(=O)c2cccnc2)cc1	4	-17	1.2	-9	-18	1.2
O=C(c1ccccc1-c1ccccc1)N1CCN(c2ccccn2)CC1	-2	40	0.6	22	73*	0.3
Cc1cc(OCC(=O)NCCN2CCOCC2)cc(C)c1Br	2	99*	0	18	-107	2.1*
CCCOc1cccc(-c2cc(C(=O)NNC(=S)NCC)c3ccccc3n2)c1	-3	22	0.8	-1	70*	0.3
COc1ccc(-c2c/c(=N\c3nc(-c4ccccc4)c(C)s3)c3ccccc3o2)cc1O	-1	28	0.7	6	93*	0.1
